A short description of experiment [1]: ATG_GLI_CIS: Attagene CIS-FACTORIAL HepG2 Assay for human Zinc Finger Protein GLI1 (AID 2282945). To be noted: HepG2, Attagene cis-factorial reporter mRNA, GLI element; actives raise or lower the signal. In a few lines: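 Transiently transfected HepG2 cells report endogenous transcription factor activity via cis-element-driven reporter units. After 24 h compound exposure, reporter mRNA was measured by RT-PCR with capillary electrophoresis; bidirectional fitting against DMSO baseline.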

Experiment [2] in a line: ATG_GRE_CIS: Attagene CIS-FACTORIAL HepG2 Assay for human Glucocorticoid Response Elements (GRE) (AID 2282947). To be noted: HepG2 GRE cis-reporter, Attagene multiplex mRNA; actives raise or lower the signal. In a few lines:
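Read-out: fluorescent reporter-transcript fragments separated by capillary electrophoresis after RT-PCR. Transiently transfected HepG2 cells carrying cis-element-driven reporter units were dosed for 24 h; gain or loss of signal fitted against DMSO control.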

The nature of experiment [3]: ATG_ISRE_CIS: Attagene CIS-FACTORIAL HepG2 Assay for human Interferon Regulatory Factor 1 (IRF1) binding to an Interferon-Stimulated Response Element (ISRE) (AID 2282948). To be noted: HepG2 ISRE cis-reporter (Attagene), mRNA transcription readout; actives raise or lower the signal. An outline of the steps: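 Multiplexed mRNA reporter readout in human liver HepG2 cells: cis-element-driven reporters transfected, compound added for 24 h, transcripts amplified, fluorescently labelled and sized by capillary electrophoresis; curve fitting bidirectional against DMSO.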

The nature of experiment [4]: ATG_M_32_CIS: Attagene CIS-FACTORIAL HepG2 Assay for M32 Transcription Factor (Internal Marker) (AID 2282949).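 Note: background control marker of the multiplexed CIS panel rather than a real target.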 To be noted: HepG2 Attagene cis-factorial M32 reporter, mRNA; actives raise or lower the signal. In a few lines:
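Using DMSO as baseline, bidirectional curve fits were applied to reporter mRNA signals. These came from transiently transfected HepG2 cells exposed for 24 h, with RNA analysed by RT-PCR, FAM primer extension, HpaI digestion and CE.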

The nature of experiment [5]: ATG_M_06_CIS: Attagene CIS-FACTORIAL HepG2 Assay for M06 Transcription Factor (Internal Marker) (AID 2282950). The conditions noted are these: HepG2 Attagene CIS-FACTORIAL M06 internal marker reporter; actives raise or lower the signal. An outline of the steps:
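Terse: HepG2, transient MRTU transfection (FuGene 6), 24 h dosing; total RNA, oligo(dT) RT, PCR, FAM label, HpaI cut, capillary electrophoresis; bidirectional fit vs DMSO baseline; background-control endpoint.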

Experiment [6] concerns the target Hypoxia-inducible factor 1-alpha (Homo sapiens) (UniProt Q16665). Description: ATG_HIF1a_CIS: Attagene CIS-FACTORIAL HepG2 Assay for human Hypoxia Inducible Factor 1 (HIF1A) (AID 2282951). The conditions noted are these: HepG2 Attagene cis-factorial HIF1a reporter transcription; actives raise or lower the signal. In a few lines:
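After 24 h chemical exposure of reporter-transfected HepG2 cells, reporter cDNA was PCR-amplified, labelled by 6-FAM primer extension (2 min 95 C, 20 s 68 C, 10 min 72 C), HpaI-cut (2 h, 37 C) and analysed by CE.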

Experiment [7] has as its target Hepatocyte nuclear factor 6 (Homo sapiens) (UniProt Q9UBC0). Description: ATG_HNF6_CIS: Attagene CIS-FACTORIAL HepG2 Assay for human Hepatocyte Nuclear Factor 6 (HNF6) (AID 2282952). The conditions noted are these: HepG2 Attagene cis-factorial HNF6 reporter transcription; actives raise or lower the signal. An outline of the steps: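 Endogenous transcription factor activity in human HepG2 liver cells was captured through cis-regulated reporter constructs. After 24 h treatment, reporter mRNA was measured by RT-PCR with capillary electrophoresis, and activity was fitted in both directions relative to DMSO.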

Experiment [8] deals with Heat shock factor protein 1 (Homo sapiens) (UniProt Q00613). Description: ATG_HSE_CIS: Attagene CIS-FACTORIAL HepG2 Assay for human Heat Shock Transcription Factor 1 (HSE) (AID 2282953). To be noted: HepG2 HSE cis-reporter, Attagene RNA transcription; actives raise or lower the signal. An outline of the steps:
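Read-out: fluorescence of reporter-specific RT-PCR fragments separated by capillary electrophoresis. HepG2 carrying transfected cis-element reporter units; 24 h dosing; activity fitted in both directions relative to DMSO baseline.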

Experiment [9] in a line: ATG_MRE_CIS: Attagene CIS-FACTORIAL HepG2 Assay for human Metal Responsive Element (MRE) (AID 2282954). To be noted: HepG2 MRE cis-reporter transcription, Attagene multiplex; actives raise or lower the signal. An outline of the steps:
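RT-PCR/capillary electrophoresis readout of reporter mRNA, 24 h post-dosing, in HepG2 cells transfected with multiplexed cis-regulated reporter constructs. Gain or loss of signal fitted bidirectionally against DMSO baseline.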

Experiment [10] is described as follows: ATG_PBREM_CIS: Attagene CIS-FACTORIAL HepG2 Assay for human Phenobarbital-responsive Enhancer Module (PBREM) (AID 2282955). The conditions noted are these: HepG2 PBREM cis-reporter, Attagene multiplexed transcription; actives raise or lower the signal. An outline of the steps: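 Measures endogenous factor action on a phenobarbital-responsive enhancer module. HepG2 transiently carrying cis reporters, 24 h treatment, mRNA read-out by RT-PCR plus capillary electrophoresis.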

In experiment [11] the target is Paired box protein Pax-6 (Homo sapiens) (UniProt P26367). Description: ATG_Pax6_CIS: Attagene CIS-FACTORIAL HepG2 Assay for human Paired Box 6 (PAX6) (AID 2282956). The conditions noted are these: HepG2 CIS-FACTORIAL PAX6 reporter transcription, RNA readout; actives raise or lower the signal. An outline of the steps: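 Fluorescent RT-PCR products separated by capillary electrophoresis report PAX6-linked promoter mRNA in HepG2 cells 24 h post-dose. Curves fitted bidirectionally, DMSO as negative control.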

Experiment [12] is described as follows: ATG_PXRE_CIS: Attagene CIS-FACTORIAL HepG2 Assay for human Pregnane X Receptor Element (PXRE) (AID 2282957). To be noted: HepG2 Attagene CIS-FACTORIAL PXRE reporter, mRNA; actives raise or lower the signal. An outline of the steps:
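Endogenous transcription factor activity in HepG2 was gauged through induction of reporter mRNA driven by a cis-regulating promoter element, sampled 24 h post-treatment. Activity was fitted in both directions against DMSO negative control.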

A short description of experiment [13]: ATG_PPRE_CIS: Attagene CIS-FACTORIAL HepG2 Assay for human Peroxisome Proliferator-activated Response Element (PPRE) (AID 2282958). To be noted: HepG2 PPRE cis-element reporter, Attagene transcription factor profiling; actives raise or lower the signal. An outline of the steps: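 PPRE activity in HepG2: transient cis-reporter transfection, 24 h compound incubation, reporter mRNA by RT-PCR and CE fluorescence; gain/loss fitted against DMSO.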

The nature of experiment [14]: ATG_RORE_CIS: Attagene CIS-FACTORIAL HepG2 Assay for human RAR-related Orphan Receptor Element (RORE) (AID 2282959). To be noted: HepG2 Attagene cis-factorial RORE reporter, mRNA; actives raise or lower the signal. In a few lines:
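A 24-hour exposure of transfected HepG2 hepatoma cells precedes RNA isolation and reporter RT-PCR. Labeled products are digested with HpaI and resolved by capillary electrophoresis, with gain or loss of signal scored relative to DMSO.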

The nature of experiment [15]: ATG_Sox_CIS: Attagene CIS-FACTORIAL HepG2 Assay for human SRY-box transcription factor (SOX) (AID 2282960). The conditions noted are these: HepG2 Attagene cis-factorial SOX reporter, mRNA; actives raise or lower the signal. In a few lines: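 HepG2, cis reporter units, 24 h exposure. Reporter mRNA: RT-PCR → FAM labelling → HpaI → CE fluorescence. Bidirectional fit vs DMSO.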

Experiment [16] concerns the target Transcription factor Sp1 (Homo sapiens) (UniProt P08047). Description: ATG_Sp1_CIS: Attagene CIS-FACTORIAL HepG2 Assay for human Specificity Protein 1 (Sp1) (AID 2282961). To be noted: HepG2 Sp1 cis-reporter transcription, actives raise or lower the signal. An outline of the steps:
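Liver-derived HepG2 cells, cis-element reporter library, 24 h treatment; RNA isolated, cDNA amplified with reporter-specific primers, FAM-labeled fragments sized on capillary analyzer. DMSO baseline, bidirectional curve fit.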

Experiment [17] can be described thus: ATG_SREBP_CIS: Attagene CIS-FACTORIAL HepG2 Assay for human Sterol Regulatory Element Binding (SREBP) (AID 2282962). To be noted: HepG2 Attagene cis-factorial SREBP reporter, mRNA; actives raise or lower the signal. An outline of the steps: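 Endogenous factor activity is measured in HepG2 through multiplexed reporter units under cis-element control. Following a 24 h incubation, reporter transcripts are reverse-transcribed, PCR-amplified and sized by capillary electrophoresis; activity is fitted in both directions relative to DMSO.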

Experiment [18] addresses Signal transducer and activator of transcription 3 (Homo sapiens) (UniProt P40763). Description: ATG_STAT3_CIS: Attagene CIS-FACTORIAL HepG2 Assay for human Signal Transducer and Activator of Transcription 3 (STAT3) (AID 2282963). To be noted: HepG2, Attagene cis-factorial STAT3 reporter transcription; actives raise or lower the signal. In a few lines: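 Readout: fluorescent reporter mRNA fragments resolved by capillary electrophoresis. Setup: HepG2 transfected with MRTUs reporting endogenous transcription-factor activity, dosed 24 h. Gain or loss of signal fitted bidirectionally against DMSO control.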

The nature of experiment [19]: ATG_TA_CIS: Attagene CIS-FACTORIAL HepG2 Assay for human TA Basal Promoter (AID 2282964). The conditions noted are these: HepG2 Attagene CIS-factorial TA basal promoter reporter; actives raise or lower the signal. In a few lines:
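Transfected HepG2, 24 h compound exposure; RNA → RT-PCR → FAM primer extension → HpaI cut → CE fluorescence. Gain/loss-of-signal fitted against DMSO negative control. Background-control readout.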

The target of experiment [20] is Bile acid receptor (Homo sapiens) (UniProt Q96RI1). Description: ATG_IR1_CIS: Attagene CIS-FACTORIAL HepG2 Assay for human Nuclear Receptor Subfamily 1 Group H Member 4 (NR1H4), IR1 submotif (AID 2282946). The conditions noted are these: IR1 reporter transcription, actives raise or lower the signal. An outline of the steps:
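Fluorescence of capillary-separated, HpaI-digested RT-PCR reporter products gave IR1-element mRNA induction in HepG2 cells 24 h after dosing. Endogenous transcription factors drove the cis-regulated reporters; activity was fitted bidirectionally against DMSO.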

Some structures have more than one record in an assay (separate samples or runs), and their calls can disagree. Active and inactive are the calls of the source. Rule for the calls: active = hit-call score of the fitted dose curve at least 0.9, where 1 is the maximum; inactive = score below 0.9.

As a reminder, the AC50 is the concentration giving half of the maximal activity seen.

Chain of Hypoxia-inducible factor 1-alpha (Homo sapiens) (Q16665 whole entry, looked up): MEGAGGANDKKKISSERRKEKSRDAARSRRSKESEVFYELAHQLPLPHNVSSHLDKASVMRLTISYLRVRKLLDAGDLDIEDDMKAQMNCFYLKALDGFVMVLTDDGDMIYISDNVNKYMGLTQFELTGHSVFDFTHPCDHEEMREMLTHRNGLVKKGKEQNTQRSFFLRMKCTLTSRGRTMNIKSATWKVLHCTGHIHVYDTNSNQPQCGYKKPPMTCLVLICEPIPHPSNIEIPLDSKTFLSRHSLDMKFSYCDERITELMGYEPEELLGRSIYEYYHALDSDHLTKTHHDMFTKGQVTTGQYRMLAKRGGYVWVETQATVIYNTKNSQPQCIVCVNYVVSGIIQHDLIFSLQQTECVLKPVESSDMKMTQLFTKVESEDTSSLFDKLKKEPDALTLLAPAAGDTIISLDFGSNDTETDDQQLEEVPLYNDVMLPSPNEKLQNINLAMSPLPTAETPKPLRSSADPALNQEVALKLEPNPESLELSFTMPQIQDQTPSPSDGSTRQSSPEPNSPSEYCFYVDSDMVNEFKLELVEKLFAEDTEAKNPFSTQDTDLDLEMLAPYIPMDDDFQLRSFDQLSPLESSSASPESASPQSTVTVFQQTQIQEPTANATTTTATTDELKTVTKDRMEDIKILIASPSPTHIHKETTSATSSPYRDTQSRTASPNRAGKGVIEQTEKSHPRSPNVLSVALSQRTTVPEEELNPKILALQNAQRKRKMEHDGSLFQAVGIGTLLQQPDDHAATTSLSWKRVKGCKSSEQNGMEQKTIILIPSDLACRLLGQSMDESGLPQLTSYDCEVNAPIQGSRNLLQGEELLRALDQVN
Chain of Heat shock factor protein 1 (Homo sapiens) (Q00613 whole entry, looked up, the tested form may be a part): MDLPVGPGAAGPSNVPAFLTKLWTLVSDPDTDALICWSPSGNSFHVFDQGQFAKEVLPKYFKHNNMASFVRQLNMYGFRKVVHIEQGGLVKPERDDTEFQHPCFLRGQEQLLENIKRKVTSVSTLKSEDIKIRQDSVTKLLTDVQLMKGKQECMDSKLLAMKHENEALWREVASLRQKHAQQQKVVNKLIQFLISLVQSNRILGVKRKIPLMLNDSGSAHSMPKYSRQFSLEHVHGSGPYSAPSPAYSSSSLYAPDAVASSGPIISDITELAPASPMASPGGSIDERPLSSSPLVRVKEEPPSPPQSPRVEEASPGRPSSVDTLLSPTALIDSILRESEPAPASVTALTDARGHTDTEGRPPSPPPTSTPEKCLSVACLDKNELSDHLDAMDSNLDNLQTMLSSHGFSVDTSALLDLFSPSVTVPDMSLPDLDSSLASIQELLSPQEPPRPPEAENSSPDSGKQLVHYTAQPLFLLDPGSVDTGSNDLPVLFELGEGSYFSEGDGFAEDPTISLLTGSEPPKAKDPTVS
Chain of Signal transducer and activator of transcription 3 (Homo sapiens) (P40763 whole entry, looked up, the tested form may be a part): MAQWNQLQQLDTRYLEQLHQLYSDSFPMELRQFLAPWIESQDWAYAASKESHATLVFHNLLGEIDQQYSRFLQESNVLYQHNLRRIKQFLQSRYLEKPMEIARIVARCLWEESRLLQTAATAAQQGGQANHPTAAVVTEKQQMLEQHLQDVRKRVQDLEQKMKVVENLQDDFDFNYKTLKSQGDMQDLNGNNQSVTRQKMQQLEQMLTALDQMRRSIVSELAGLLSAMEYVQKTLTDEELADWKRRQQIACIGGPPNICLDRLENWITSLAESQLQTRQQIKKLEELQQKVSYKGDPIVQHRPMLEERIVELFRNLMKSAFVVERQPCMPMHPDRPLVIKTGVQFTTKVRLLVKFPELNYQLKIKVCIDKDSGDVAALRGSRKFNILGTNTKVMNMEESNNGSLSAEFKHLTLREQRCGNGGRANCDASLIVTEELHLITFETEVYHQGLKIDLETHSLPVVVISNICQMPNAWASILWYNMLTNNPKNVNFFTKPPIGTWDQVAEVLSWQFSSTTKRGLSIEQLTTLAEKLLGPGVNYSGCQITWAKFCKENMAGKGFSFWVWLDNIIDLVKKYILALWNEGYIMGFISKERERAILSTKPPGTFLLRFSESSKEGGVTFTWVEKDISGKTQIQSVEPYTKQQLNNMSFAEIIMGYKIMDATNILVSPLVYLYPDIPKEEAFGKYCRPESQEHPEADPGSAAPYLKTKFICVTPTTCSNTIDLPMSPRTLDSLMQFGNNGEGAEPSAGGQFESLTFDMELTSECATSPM
Chain of Paired box protein Pax-6 (Homo sapiens) (P26367 whole entry, looked up): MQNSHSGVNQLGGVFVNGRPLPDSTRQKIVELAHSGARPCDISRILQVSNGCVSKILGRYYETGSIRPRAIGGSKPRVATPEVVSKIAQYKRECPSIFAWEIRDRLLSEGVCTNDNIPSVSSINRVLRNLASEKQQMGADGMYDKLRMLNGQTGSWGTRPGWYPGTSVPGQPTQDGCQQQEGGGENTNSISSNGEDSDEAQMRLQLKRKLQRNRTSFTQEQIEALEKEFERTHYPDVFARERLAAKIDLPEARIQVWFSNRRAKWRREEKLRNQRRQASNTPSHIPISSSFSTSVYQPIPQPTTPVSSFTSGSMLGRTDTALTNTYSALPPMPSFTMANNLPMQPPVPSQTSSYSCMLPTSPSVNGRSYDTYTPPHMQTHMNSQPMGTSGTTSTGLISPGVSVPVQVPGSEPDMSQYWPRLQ
Chain of Hepatocyte nuclear factor 6 (Homo sapiens) (Q9UBC0 whole entry, looked up): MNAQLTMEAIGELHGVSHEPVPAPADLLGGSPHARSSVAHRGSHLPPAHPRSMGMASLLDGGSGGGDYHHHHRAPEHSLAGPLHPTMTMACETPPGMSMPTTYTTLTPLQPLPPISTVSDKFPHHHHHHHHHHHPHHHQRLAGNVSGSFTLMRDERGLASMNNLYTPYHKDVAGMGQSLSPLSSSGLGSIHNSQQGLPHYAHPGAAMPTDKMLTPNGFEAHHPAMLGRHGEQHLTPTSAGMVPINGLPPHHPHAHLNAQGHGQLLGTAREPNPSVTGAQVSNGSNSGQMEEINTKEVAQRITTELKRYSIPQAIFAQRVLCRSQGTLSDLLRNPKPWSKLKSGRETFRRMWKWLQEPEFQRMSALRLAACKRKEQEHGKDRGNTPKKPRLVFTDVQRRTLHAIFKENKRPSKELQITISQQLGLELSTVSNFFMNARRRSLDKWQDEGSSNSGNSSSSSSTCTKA
Chain of Transcription factor Sp1 (Homo sapiens) (P08047 whole entry, looked up, the tested form may be a part): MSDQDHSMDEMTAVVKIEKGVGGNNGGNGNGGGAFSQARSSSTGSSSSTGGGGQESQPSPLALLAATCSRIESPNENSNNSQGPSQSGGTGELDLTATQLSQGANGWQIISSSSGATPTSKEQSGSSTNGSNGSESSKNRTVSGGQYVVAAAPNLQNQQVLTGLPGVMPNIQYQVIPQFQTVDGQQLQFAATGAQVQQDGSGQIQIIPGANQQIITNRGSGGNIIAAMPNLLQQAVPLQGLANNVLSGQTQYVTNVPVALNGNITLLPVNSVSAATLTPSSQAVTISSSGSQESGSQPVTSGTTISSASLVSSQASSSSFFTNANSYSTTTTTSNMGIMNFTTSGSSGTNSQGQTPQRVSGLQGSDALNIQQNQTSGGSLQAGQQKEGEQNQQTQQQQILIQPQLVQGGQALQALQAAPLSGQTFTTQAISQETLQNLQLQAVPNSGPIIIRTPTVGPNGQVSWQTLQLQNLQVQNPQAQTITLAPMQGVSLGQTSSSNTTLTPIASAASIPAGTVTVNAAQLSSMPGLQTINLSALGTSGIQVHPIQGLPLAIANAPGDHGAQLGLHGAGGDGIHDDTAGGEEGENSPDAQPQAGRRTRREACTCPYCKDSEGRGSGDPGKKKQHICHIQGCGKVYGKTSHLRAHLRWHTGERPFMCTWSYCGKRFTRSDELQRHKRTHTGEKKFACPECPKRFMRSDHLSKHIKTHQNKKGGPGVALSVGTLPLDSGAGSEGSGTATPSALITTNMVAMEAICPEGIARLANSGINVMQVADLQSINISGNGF
Chain of Bile acid receptor (Homo sapiens) (Q96RI1 whole entry, looked up): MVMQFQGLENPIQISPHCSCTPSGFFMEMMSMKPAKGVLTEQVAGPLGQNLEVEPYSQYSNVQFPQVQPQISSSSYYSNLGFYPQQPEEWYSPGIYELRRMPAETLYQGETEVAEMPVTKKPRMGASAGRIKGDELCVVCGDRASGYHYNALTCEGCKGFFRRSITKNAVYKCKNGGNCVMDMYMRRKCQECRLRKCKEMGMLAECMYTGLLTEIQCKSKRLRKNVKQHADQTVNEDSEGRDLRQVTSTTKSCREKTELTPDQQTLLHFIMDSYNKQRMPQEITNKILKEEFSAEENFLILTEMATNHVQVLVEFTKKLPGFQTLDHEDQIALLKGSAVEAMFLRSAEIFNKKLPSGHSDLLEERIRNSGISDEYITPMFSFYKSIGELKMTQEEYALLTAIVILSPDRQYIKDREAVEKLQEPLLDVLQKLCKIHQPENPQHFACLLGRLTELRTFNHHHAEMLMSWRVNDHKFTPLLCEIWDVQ

With `Cc1cc(C)cc(O)c1`, the outcome in experiment [1], in [2], in experiment [3], in experiment [4], in experiment [5] and in experiment [6] was inactive. The compound was classed as inactive in experiment [7], in experiment [8], in experiment [9], in experiment [10], in experiment [11] and in experiment [12]. For the same compound, the call in [13], in [14], in experiment [15], in [16], in experiment [17] and in [18] was inactive. For the same compound, in experiment [19], the compound was called inactive. In addition, in experiment [12], the half-maximal activity concentration (AC50) is 64.5 µM (active).

Regarding `FC(F)(F)C(F)(F)C(F)(F)CI`, the compound was called inactive in experiment [1], in experiment [20], in experiment [2], in [3], in [4] and in experiment [5]. Also, the outcome in experiment [6], in experiment [7], in experiment [8], in [9], in [10] and in [11] was inactive. Also, the compound was called inactive in experiment [13], in experiment [14], in experiment [15], in experiment [16], in [17] and in experiment [18]. For the same compound, in experiment [19], the call was inactive.

On to `Cc1ccc(S(=O)(=O)OCC(F)(F)C(F)(F)C(F)(F)C(F)(F)C(F)(F)C(F)F)cc1`, for which the outcome in experiment [1], in experiment [20], in experiment [2], in experiment [3], in experiment [4] and in [5] was inactive. Besides, the compound was classed as inactive in [6], in [7], in [8], in experiment [9], in experiment [10] and in experiment [11]. In addition, the compound was classed as inactive in experiment [13], in experiment [14], in [15], in experiment [16], in [17] and in experiment [18]. Also, the outcome in experiment [19] was inactive.

For the origin of these results see PubChem BioAssay (EPA / NIEHS).
